Hits are enriched below; roughly 0.78% of the tested compounds scored in any of these assays.
PolyA inhibitor – polyadenylation inhibitors in yeast reporter cells, primary screen, luminescence, S. cerevisiae; 0.02% of 300,000 active; S. cerevisiae SKY197-pL101 polyadenylation reporter, beta-gal luminescence; efflux-impaired pdr1/pdr3 knockout yeast; score 100 = 6 SD above DMSO; activity score, % at 12 µM;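 active = lowest replicate activity score at least 50, where 100 means six control SD above control mean; inconclusive = lowest score under 50 but half or more replicates reach 50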;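 also: yeast exposed to compound for 9 h at 30 °C; higher score means more reporter readthrough which indicates perturbed polyadenylation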
PKA-R1A activ – activators of PKA-R1A holoenzyme, primary screen, biochemical, fluorescence polarization, Cy5-IP20, bovine R1A, mouse PKAc; cAMP-dependent protein kinase type I-alpha regulatory subunit (Bos taurus) + …; PKA-R1A dissociation; scaled: DMSO 0%, 113 µM cGMP 100%; activation, % at 11.4 µM; 0.083% of 340,000 active; AID 504707, 2011;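 active = percent activation above the mean of all tested compounds plus 3 SD, cut at about 19% in these data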;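 also: higher means more PKAc released from R1A so a rise in polarization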
V-ATPase pHluor – regulators of yeast V-ATPase proton pumping, primary screen, pHLuorin cytosolic pH fluorescence | response, % at 10 µM | S. cerevisiae | 0.37% of 350,000 active; in the data active = response mostly above about 7.3%, no sharp cut-off; inactive = mostly below about 5.4%; also: actives read high
PKA-R2B activ – activators of PKA-R2B holoenzyme, primary screen, biochemical, fluorescence polarization, Cy5-IP20, human. cAMP-dependent protein kinase catalytic subunit beta (Homo sapiens) + cAMP-dependent …. PKA-R2B holoenzyme dissociation; R2B truncated from residue 108, S112A mutant; 0% DMSO only, 100% 113 µM cGMP. activation, % at 11.4 µM. 0.079% of 340,000 active. AID 504700, 2011;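 active = activation above a cutoff set at the mean over all compounds plus 3 SD, cut at about 18% in these data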;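 also: higher means more holoenzyme dissociation and a rise in polarization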
JMJD2C inh – inhibitors of GASC-1 histone demethylase, primary screen, biochemical, fluorescence, DELFIA europium; GST-JMJD2C(1-420) H3K9me3 demethylation; 0.069% of 330,000 active; Lysine-specific demethylase 4C (Homo sapiens), Q9H3R0; inhibition, % at 2.35 µM;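 active = more than half of a compound's replicate wells show inhibition beyond 50%, single wells judged on their own value; inconclusive = some, but no more than half, of replicates pass 50% inhibition; inactive = no replicate passes 50% inhibition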;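 also: signal counts dimethyl H3K9 product captured on neutravidin plate; 0% = median of DMSO wells and 100% = 0.3 times that DMSO median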
Target sequence (Q9H3R0 1-420 limits assumed): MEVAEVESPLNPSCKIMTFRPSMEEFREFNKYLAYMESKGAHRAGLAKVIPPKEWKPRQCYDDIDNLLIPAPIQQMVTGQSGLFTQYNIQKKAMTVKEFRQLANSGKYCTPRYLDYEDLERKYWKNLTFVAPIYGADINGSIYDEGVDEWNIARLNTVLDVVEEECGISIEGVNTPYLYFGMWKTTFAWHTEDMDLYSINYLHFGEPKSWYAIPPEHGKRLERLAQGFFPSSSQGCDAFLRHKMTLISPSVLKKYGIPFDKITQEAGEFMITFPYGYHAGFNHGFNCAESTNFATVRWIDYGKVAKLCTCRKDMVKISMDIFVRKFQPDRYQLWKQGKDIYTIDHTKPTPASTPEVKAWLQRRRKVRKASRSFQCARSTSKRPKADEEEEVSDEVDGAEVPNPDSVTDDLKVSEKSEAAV
Yeast superoxide – reduction of superoxide in aged yeast, primary screen, HTS; S. cerevisiae aged cells, superoxide DHE fluorescence; active compounds read low; superoxide response (% of plate mean), % at 10 µM; 0.18% of 330,000 active; AID 2690, 2010;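 active = superoxide response under a set limit, about three screen SD below normal, cut at about 65% in these data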;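 also: yeast aged for seven days with compound at 30 °C before DHE staining; 100% = average MFI of all compound-treated wells on the plate with controls excluded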
VATPase regulator – yeast V-ATPase proton pumping modulators, confirmation, S. cerevisiae, pH-sensitive GFP, second cherry-pick; shares compounds with V-ATPase pHluor; S. cerevisiae pHLuorin cytosolic pH, V-ATPase proton transport; response, % at 10 µM; 2% of 980 active; AID 602197, 2012; in the data active = response above about 24%;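 also: plate controls were vehicle wells for no effect and positive control wells for full effect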
Starred values were filed as active, the others as inactive; ? = inconclusive; / = no result given.

SMILES	PolyA inhibitor	PKA-R1A activ	V-ATPase pHluor	PKA-R2B activ	JMJD2C inh	Yeast superoxide	VATPase regulator
Cc1cccc(C)c1NC(=O)CN(C)C(=O)c1cc([N+](=O)[O-])ccc1N1CCOCC1	3.3	-16.6	0.5	1.2	20.8	84.7	/
O=C(CNCc1cccnc1)Nc1cc(C(F)(F)F)ccc1N1CCOCC1	4.8	-9.5	-5.0	-5.2	-0.1	92.5	/
CNCc1cc(Cl)cc(OC)c1OC(C)C	-3.1	-1.7	7.7*	-4.9	-1.4	/	-2.1
Cc1ccccc1NC(=O)CSc1nnc2ccc(-c3cccnc3)nn12	6.1	1.7	10.4*	-8.9	-7.8	104.2	4.9
O=C(CN1CCN(Cc2ccccc2)CC1)N1CCCCCC1	-1.4	-1.8	3.7	1.1	4.8	102.8	/
CC/C(=N\NC(=O)c1nnn(-c2nonc2N)c1-c1cccs1)c1ccccc1	-0.4	-2.3	0.0	1.7	-7.7	85.0	/
Cc1nn(Cc2ccccc2Cl)c(C)c1C(=O)NCC(c1cccs1)N1CCOCC1 (stereo not given)	22.1	-6.3	-5.0	0.1	-22.7	109.5	/
Cc1cccc(C(=O)OCC(=O)N(CC(C)C)c2c(N)n(Cc3ccccc3)c(=O)[nH]c2=O)c1C	/	5.9	7.8	-11.6	/	/	/
N#Cc1c(NC(=O)Cn2nc(C(F)(F)F)c3c2CCCC3)sc2c1CCC2	21.0	-8.5	10.2*	1.8	-3.1	87.9	14.1
COC(=O)C1=C(C(=O)OC)C2C=CC1C1C(OC(C)=O)C(OC(C)=O)C21 (stereo not given)	/	15.8	-1.3	-3.3	/	/	/
O=C(NCc1ccco1)Nc1ccc(Br)cc1	-4.3	-0.2	11.4*	-2.2	0.8	89.8	0.1
O=C(Nc1ccc2[nH]c(=O)[nH]c2c1)c1cccc([N+](=O)[O-])c1	14.8	-7.9	8.9*	-2.0	4.2	102.2	-1.3
Cc1cccc(NC(=O)c2nc[nH]c2C(=O)N[C@@H](C)C(=O)OCc2ccccc2)c1	22.4	-10.9	1.3	-9.1	0.9	87.4	/
O=C(NCc1ccc(Cl)cc1)C(=O)NCC1OCCN1S(=O)(=O)c1cc(F)ccc1F (stereo not given)	43.0	-3.9	-2.6	-5.9	4.6	105.3	/
C=CCn1cc(C(C)=O)c(=O)[nH]c1=O	11.6	-4.7	6.4*	-6.1	10.4	92.4	-1.9
CC(=O)N(C)C(c1ccc(N(C)C)cc1)c1nnnn1-c1c(C)cccc1C (stereo not given)	-11.5	-8.0	0.6	-6.7	5.7	108.5	/
COc1ccc(C2(C)NC(=O)N(CC(=O)NCc3ccccc3F)C2=O)cc1 (stereo not given)	-1.6	-10.8	4.6	1.0	-7.3	99.6	/
CC(=O)Nc1ccc2nc(-c3cccn3C)[nH]c2c1	-5.4	-1.2	-2.8	-11.5	-3.0	107.8	/
O=C(NCCC1=CCCCC1)Nc1ccc2nsnc2c1	-1.8	0.1	0.2	-4.5	20.3	97.8	/
Cc1ncsc1CCOC(=O)c1ccc([N+](=O)[O-])cc1	14.9	-2.7	45.1*	-0.1	0.5	101.5	-1.1
CC(C(=O)Nc1ccc2c(c1)OCO2)c1ccc([N+](=O)[O-])cc1 (stereo not given)	2.0	5.6	15.3*	4.6	-6.2	82.0	1.0
CCN(CC)C(=S)SCC(=O)Nc1ncc2c(n1)CCCC2=O	-8.6	0.7	1.4	1.3	-8.1	106.7	/
CCOC(=O)c1nc2ccccc2c(C)c1C	14.2	-1.5	4.1	-9.1	-0.4	101.9	2.2
Cn1nc(NC(=O)C(C)(C)C)c2c(F)cccc21	8.4	6.9	11.9*	0.2	35.1	89.7	1.2
O=C(CSc1nc2ccccc2c(=O)n1NC(=O)Cc1ccccc1)NCc1ccccc1	-6.9	9.9	14.6*	6.7	15.1	110.6	1.6
SMILES	PolyA inhibitor	PKA-R1A activ	V-ATPase pHluor	PKA-R2B activ	JMJD2C inh	Yeast superoxide	VATPase regulator
Cc1cc(C)c2c(N)c(C(=O)NN)sc2n1	-9.8	3.8	4.4	3.3	11.5	109.2	/
O=C(NC1CCCCC1)Sc1ccc(Cl)cc1	-3.7	-3.8	8.0*	5.2	-4.4	90.8	8.0
O=C(Cc1ccc2c(c1)OCCO2)N1CCN(S(=O)(=O)c2ccccc2C(F)(F)F)CC1	12.0	3.9	11.7*	-6.4	6.6	113.9	0.9
Cc1ccc(NC(=O)c2ccc(S(=O)(=O)N3CCCC3)cc2)nc1	-11.4	8.5	-0.4	1.6	-9.2	112.0	/
Cc1cccc(NCCC(=O)c2ccc([N+](=O)[O-])cc2)c1C	-1.1	-6.1	95.9*	3.4	-14.5	92.1	18.5
CC1S/C(=N/N=C/c2ccco2)N(Cc2ccc(F)cc2)C1=O (stereo not given)	-10.3	1.9	-1.1	-5.4	4.7	91.0	/
CCOC(=O)Cc1nc2ccccc2[nH]1	-14.6	-9.8	2.9	-6.1	7.2	77.4	-5.0
O=C(COC(=O)/C=C/c1ccccc1Cl)NC(=O)Cc1ccccc1	-15.0	5.8	9.9*	2.0	-6.8	96.6	1.6
O=C(Cn1nnnc1CN1CCOCC1)N1CCC(c2cccc(Cl)c2)C1 (stereo not given)	-1.4	-11.2	-1.9	1.1	-3.0	96.6	/
O=C(CSc1nc2ccccc2c(=O)n1-c1ccccc1)N/N=C/C=C/c1ccccc1[N+](=O)[O-]	0.2	-7.9	3.5	-5.2	-3.1	98.5	/
N=C1/C(=C/c2cccn2Cc2ccc(F)cc2)C(=O)N=C2SC=CN12	-18.3	-6.7	11.1*	4.7	1.0	98.7	-0.6
CC(=O)NC1(C(=O)O)CCCC1	11.0	-13.8	2.7	-4.4	5.3	104.9	/
Cc1ccccc1C(=O)Nc1cc(NC(=O)c2ccccc2C)cc(C(=O)O)c1	37.1	-6.8	-3.2	1.6	-4.2	95.1	/
COc1ccc(/C=C/C(=O)c2ccoc2)cc1	6.3	-13.8	2.1	-3.7	2.3	98.5	/
O=C(NCCc1ccccc1)C(=O)N/N=C/c1ccccc1C(F)(F)F	2.7	-1.1	9.6*	-4.8	-1.9	103.4	-1.7
Cc1ccc(S(=O)(=O)Nc2cnc3ccccc3c2)cc1	3.8	-8.8	9.9*	-4.4	-12.8	97.2	-4.8
COc1ccc2sc(-c3ccc(SC)cc3)c(-c3ccc(O)cc3)c2c1	/	2.6	-3.9	-5.4	-6.8	98.2	/

High-throughput results: PubChem BioAssay, several laboratories
